Test results reported in PubChem BioAssay (NCI).
The panel holds about 83,000 compounds, 20% with a hit somewhere; the sample as a whole holds those more often.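 Assay: single dose, 48 h. Readout: percent growth (0 = no net growth; negative = cell death). Active: <10.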 Unmarked numbers belong to inactive results. Activity calls are given as the source filed them.

Tested on: SF-295 CNS
Assay: NCI-60 one-dose screen, 48 h (100 = growth as untreated, 0 = no growth, -100 = all killed)
Settings: 10 µM unless noted

Row | SMILES | growth
1 | O=C1NC(=S)N[C@H]1CC(=O)n1cnc2ccccc21 | 100%
2 | O=S(=O)(Nc1ccc(I)cc1F)c1ccc(-c2cnc(C3CC3)o2)cc1 | 28.6%
3 | CC[C@@H](C(=O)[C@@H](C)[C@@H](O)[C@H](C)[C@@H]1O[C@@H]([C@@H](CC)C(=O)O)CC[C@@H]1C)[C@H]1OC2(C=C[C@@H](O)[C@]3(CC[C@@](C)([C@H]4CC[C@](O)(CC)[C@H](C)O4)O3)O2)[C@H](C)C[C@@H]1C (stereo partly specified) | 1.38% (active)
4 | CCOC(=O)c1csc(NC(=O)COc2cccc(/C=C3\CSc4ccccc4C3=O)c2)n1 | 93.7%
5 | CN1CCN(c2ccc3nc(-c4ccc(OCCCCN5CCN(CCCCN6C(=O)c7cccc8cccc(c78)C6=O)CC5)cc4)[nH]c3c2)CC1 | 29.1%
6 | Cc1ncc(C(=O)Nc2ccc(CN3CCN(C)CC3)c(C(F)(F)F)c2)cc1C#Cc1cnc2cccnn12 | 8.94% (active)
7 | Cc1nc2c3c(-c4ccccc4)c(-c4ccccc4)oc3ncn2n1 | 92.7%
8 | O=C(N/N=C/c1ccccc1O)c1ccccc1Nc1ccnc(C(F)(F)F)c1 | 7.17% (active)
9 | COC(=O)[C@]12CCC(C)(C)C[C@H]1[C@H]1C(=O)C[C@@H]3[C@@]4(C)c5c([nH]c6ccccc6c5=O)C(C)(C)[C@@H]4CC[C@@]3(C)[C@]1(C)CC2 | 35.6%
10 | COc1ccc(-c2n[nH]nc2-c2csc3ccccc23)cc1OC | 25.9%
11 | O=C1c2ccccc2C(=O)c2c(N=Nc3[nH]c(=S)[nH]c3O)cccc21 | 7.45% (active)
